Values joined by “and” are separate entries in the source; they are usually repeats but may differ in a detail not shown here. Identical values can stand only once. About 83,000 compounds went through this panel and 20% of them were active in at least one assay; those are over-represented in the sample as a whole.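 Activity criterion: percent growth below 10, measured after cells in 96-well plates were exposed to a single compound concentration for 48 hours.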 Unmarked numbers belong to inactive results. Active and inactive are the calls of the source.

Holding throughout (assay): NCI-60 one-dose screen, 48 h (100 = growth as untreated, 0 = no growth, -100 = all killed)
Details in all cases: 10 µM unless noted

For experiment [1], the system named is MOLT-4 leukemia.
In experiment [2] the test system is SR leukemia.
The test system of experiment [3] is RPMI-8226 leukemia.
Experiment [4] relates to OVCAR-8 ovarian.
Experiment [5] has as its system OVCAR-5 ovarian.
For experiment [6], the system named is OVCAR-4 ovarian.
Experiment [7] deals with SK-OV-3 ovarian.
In experiment [8] the test system is IGROV1 ovarian.
For experiment [9], the system named is OVCAR-3 ovarian.
Experiment [10] has as its system HS 578T breast.
Experiment [11] has as its system NCI/ADR-RES ovarian.
For experiment [12], the system named is T-47D breast.
Experiment [13] concerns BT-549 breast.
The subject of experiment [14] is MDA-MB-435 melanoma.
In experiment [15] the test system is SW-620 colon.
The test system of experiment [16] is MCF7 breast.
Experiment [17] relates to HCT-116 colon.
Experiment [18] relates to KM12 colon.
Experiment [19] concerns HCC-2998 colon.

Consider `C/C(=N/OC(=O)N(C)C)c1ccc(Cl)c(Cl)c1`, for which the growth in experiment [1] was 86.3%; in experiment [2] it was 74.5%; in experiment [3] it was 89%; in [4], 104%; in experiment [5] it was 100%; in experiment [6], 119%. Moreover, the growth in [7] was 116%; in experiment [8] it was 105%; in experiment [9] it was 113%; in [10], 116%; in experiment [11], 106%; in experiment [12], 95.6%. Also, the growth in experiment [13] was 125%; in experiment [14], 106%; in experiment [15], 115%; in experiment [16], 97.3%; in experiment [17], 107%; in [18], 109%.
As for `COC(=O)[C@@H](C)C[C@H](Cc1ccccc1)NC(=O)c1cccc([C@@H](C[C@H](C(C)C)N(C)C(=O)[C@@H](NC(=O)[C@H]2CCCCN2C)C2CC2)OC(C)=O)n1`, the growth was 14.6% in [1]; 14.5% in experiment [2]; 25.4% in experiment [3]; 14.4% in experiment [4]; 38.2% in [5]; 52% in experiment [6]. The growth in experiment [7] was 1.39% (active); in experiment [8], 23.3%; in experiment [9], -47.5% (active); in experiment [10] it was 27%; in experiment [11], 16.4%; in experiment [12] it was 63.1%. Further, the growth is -17.1% (active) in [13]; -25.4% (active) in experiment [14]; 23% in experiment [15]; 1.92% (active) in experiment [17]; 13% in experiment [19]; -1.96% (active) in experiment [18].
For the compound `Oc1ccccc1C=NCCN=Cc1ccccc1O`, the growth is 106% in [1]; 98.5% in experiment [2]; 95.1% in experiment [3]; 110% in experiment [4]; 104% in experiment [5]; 109% in experiment [6]. Also, the growth is 102% in experiment [7]; 118% in [8]; 102% in experiment [9]; 106% in experiment [10]; 103% in experiment [11]; 103% in experiment [12]. Also, the growth is 106% in experiment [13]; 108% in experiment [14]; 100% in experiment [15]; 97.7% in [16]; 94.2% in experiment [17]; 104% in experiment [18].
Regarding `Cc1cc(N(CCCl)CCCl)ccc1/C=N\NC(=O)c1cccnc1`, the growth in experiment [1] is 49.6% and 60.5%; in experiment [2], 23.4% and 54.5%; in experiment [3] it was 85.7% and 86.1%; in [4], 88.4% and 80.2%; in [5], 33.9% and 74%; in [6], 93.2% and 80.5%. The growth in [7] is 74.2% and 102%; in experiment [8], 79.9% and 82.6%; in experiment [9] it was 104% and 101%; in [10], 98.3% and 103%; in [11], 81.6% and 82.4%; in experiment [12] it was 57.5% and 60.7%. For the same compound, the growth in [13] was 86% and 78.8%; in [14] it was 91.3% and 88.1%; in experiment [15], 91.4%; in experiment [16], 50.4% and 59.7%; in experiment [17], 84% and 79.2%; in experiment [18], 104% and 95.1%.
For the compound `COc1ccc(N(CC(=O)NCCC[Te]c2ccccc2)C(=O)c2ccccc2)cc1`, the growth is 17.9% in experiment [1]; 10.3% in experiment [2]; 22.5% in [3]; 14.2% in experiment [4]; 33.4% in experiment [5]; 99% in experiment [6]. The growth in [7] is 1.16% (active); in [8], 15.4%; in experiment [9], 95.9%; in [10], 32.4%; in experiment [11], 11.5%; in [12], 135%. The growth in [13] was -36.2% (active); in experiment [14] it was 101%; in experiment [15], 82%; in experiment [17] it was 9.88% (active); in [19], 57.6%; in experiment [18], 26.3%.
Take `C[C@]12CC[C@H]3[C@@H](CC=C4c5nc(N)sc5CC[C@@]43C)[C@@H]1CC[C@@H]2O`: the growth in [1] was 103%; in experiment [2], 91.6%; in experiment [3], 103%; in experiment [4], 99.5%; in [5] it was 107%; in experiment [6], 95.7%. Moreover, the growth in [7] was 103%; in [8] it was 114%; in experiment [9], 99.6%; in experiment [10], 105%; in experiment [11] it was 102%; in [12], 92.2%. For the same compound, the growth in experiment [13] was 99.5%; in experiment [14], 92.9%; in experiment [15] it was 90.1%; in experiment [17], 92.1%; in experiment [19] it was 98.4%; in experiment [18] it was 102%.
Regarding `COc1ccc2c(c1)c(-c1nc(-c3c[nH]c4ncccc34)cs1)cn2CCCCN1CCOCC1`, the growth in [1] is -21% (active); in [2], -17.5% (active); in [3], -5.6% (active); in experiment [4], 55.6%; in [5], 58.3%; in experiment [6], 50.8%. For the same compound, the growth in experiment [7] was 78.2%; in experiment [8], 36.1%; in experiment [9] it was 58.3%; in [10], 44.8%; in experiment [11], 63.3%; in [12], 48%. For the same compound, the growth in [13] was 84.2%; in [14], -59% (active); in experiment [15], -63% (active); in experiment [16], 18.1%; in [17], 32.5%; in experiment [18], 16.4%.
Regarding `CCCCS(=O)(=O)Cl`, the growth in [1] was 116%; in experiment [2], 104%; in experiment [3] it was 109%; in experiment [4] it was 105%; in experiment [5], 104%; in [6], 97.8%. In addition, the growth is 110% in experiment [7]; 116% in experiment [8]; 120% in experiment [9]; 102% in experiment [10]; 107% in [11]; 100% in [12]. The growth in experiment [13] was 104%; in [14] it was 108%; in experiment [15], 112%; in experiment [17], 97.6%; in experiment [19], 124%; in experiment [18] it was 114%.
